“And” between values parts separate entries of the source, which are not always exact repeats. Equal values may be shown once. Records with an inconclusive call do not appear. Unmarked numbers belong to inactive results. The source made the active and inactive calls. Calls come from the whole dose curve; as a rule, active = well fitted inhibition curve with a large enough effect; inconclusive = small, poorly fitted or top-dose-only effect; inactive = flat fitted curve, though single readings scatter.

One assay relates to MCC-13. In words: qHTS assay to identify novel small-molecules to repurpose for Merkel cell carcinoma treatment (AID 1296009). Note: % is set by controls: 0 for no effect and ±100 for the full control effect. To be noted: MCC and control cell lines, CellTiter-Glo viability, 72 h; series mostly up to 46 µM. The procedure, abridged: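 Cells were treated for 72 hr at 37 degree celsius with compounds in 8- or 11-point dose response. Viability was read by CellTiter-Glo luminescence, normalized to no-cell (cytotoxicity) and DMSO controls.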
A general note: Quantitative high-throughput screening tests each substance at several concentrations.

The test system of the next assay is HaCat. Nature of the assay: Cytotoxic Profiling of Annotated Libraries Using Quantitative High-Throughput Screening (AID 1296008). For max response: % is set by controls: 0 for no effect and ±100 for the full control effect. Note: potency is the fitted concentration of half-maximal effect. To be noted: Five cell lines viability, CellTiter-Glo ATP luminescence, 48-72 h; max response: stronger effect = lower value. A digest of the protocol: (§1)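 Cells exposed to compounds for 48 or 72 hr at 37 degrees Celsius. Viability read as ATP-coupled luminescence with CellTiter-Glo after 10 min at room temperature.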
For orientation: ATP-based viability assays read luminescence as a measure of living cells.

Another assay relates to KB-3-1. Described as above. To be noted: Five cell lines viability, CellTiter-Glo ATP luminescence, 48-72 h; max response: stronger effect = lower value. The procedure, abridged: as §1
In the next assay the test system is NIH3T3. The assay is described as above. To be noted: Five cell lines viability, CellTiter-Glo ATP luminescence, 48-72 h; max response: stronger effect = lower value. The procedure, abridged:
as §1

A further assay deals with TAB165. Nature of the assay: qHTS profiling for inhibitors of Plasmodium falciparum proliferation (AID 504749). Note: potency is the fitted concentration of half-maximal effect. As to conditions: P. falciparum in erythrocytes, SYBR Green DNA, 72 h; series mostly up to 28.7 µM. The procedure, abridged: (§2)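 P. falciparum-infected erythrocytes (0.3% parasitemia, 2.5% hematocrit) incubated with compound 72 h at 37 C, 5% CO2. Parasite DNA detected by SYBR Green after lysis, overnight at room temperature; normalised to 0.29 uM artemisinin and DMSO.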

A further assay relates to W2. The assay is described as above. To be noted: P. falciparum in erythrocytes, SYBR Green DNA, 72 h; series mostly up to 28.7 µM. A digest of the protocol: as §2
Note: nearly all actives have a fitted effect of over 60% in size.

Turning to `O=C(O)/C=C\C(=O)O`, the Potency result in the assay on MCC-13 is “inactive”.

Consider `O=c1cc(-c2ccccc2)oc2ccccc12`, for which the Potency is 34 µM (active) with HaCat and 199 nM (active) in the assay with KB-3-1. In addition, the Potency result in the assay with MCC-13 was “inactive”.

Consider `CCN(CC)CCCCNc1ncc2cc(-c3c(Cl)cccc3Cl)c(NC(=O)NC(C)(C)C)nc2n1`, for which the Potency in the assay on HaCat was 20.6 µM (active); with NIH3T3, 1.16 µM (active).

Regarding `O=C1CN(/N=C/c2ccc(-c3ccc([N+](=O)[O-])cc3)o2)C(=O)N1`, the Potency entry with TAB165 and in the assay with W2 was “inactive” each time.

`CCCCCCOc1ccccc1C(N)=O`: the Potency entry with TAB165, in the assay with W2 and with MCC-13 was “inactive” in each case. Further, the max response in the assay with HaCat was -20.5%; in the assay with KB-3-1 it was 0.591%; with NIH3T3 it was -8.29%.

As for `N=c1ccn2c(n1)O[C@H]1[C@H](O)[C@@H](CO)O[C@H]12`, the Potency result in the assay on TAB165 and in the assay with W2 was “inactive” each time. In addition, in the assay on KB-3-1, the max response was 33.6%.

Regarding `C#C[C@]1(O)CC[C@H]2[C@@H]3CCc4cc(O)ccc4[C@H]3CC[C@@]21C`, the Potency entry in the assay with TAB165 and with W2 was “inactive” throughout. Also, the Potency in the assay with HaCat is 4.73 µM (active). Further, the max response in the assay on NIH3T3 was -26.3%.

Consider `CC(C)Cc1ccc([C@H](C)C(=O)O)cc1`, for which the max response in the assay with KB-3-1 is -10.1%.

As to `C[N+](C)(C)CCOP(=O)(O)OP(=O)([O-])OC[C@H]1O[C@@H](n2ccc(N)nc2=O)[C@H](O)[C@@H]1O`, the max response with KB-3-1 was 10.6% and -5.11%.

In the case of `CO/N=C(\C(=O)N[C@@H]1C(=O)N2C(C(=O)O)=C(COC(C)=O)CS[C@H]12)c1csc(N)n1` (stereo in doubt), the max response in the assay with KB-3-1 was -7.91%.

As to `NC(=O)C(c1ccccc1)(c1ccccc1)[C@@H]1CCN(CCc2ccc3c(c2)CCO3)C1`, in the assay on W2, the Potency was 1.69 µM (active).

For the compound `CC(=O)[C@]1(O)Cc2c(O)c3c(c(O)c2[C@@H](O[C@H]2C[C@H](N)[C@H](O)[C@H](C)O2)C1)C(=O)c1c(O)cccc1C3=O`, the Potency in the assay on TAB165 is 5.01 µM (active); with W2, 4.26 µM (active).
